Test results reported in PubChem BioAssay (NCI).
Compounds without any hit were thinned out: in the full panel of roughly 83,000, 20% have a hit.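 Values shown are percent growth following 48 h exposure of cells in 96-well plates to a single concentration of compound; below 10 was considered active.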 Values without a mark were called inactive. The source made the active and inactive calls.

These compounds were tested on COLO 205 colon (assay: NCI-60 one-dose screen, 48 h (100 = growth as untreated, 0 = no growth, -100 = all killed)). Conditions: 10 µM unless noted.
Method: Cells are grown in 96 well plates and exposed to the test compound for 48 hours. Compounds are tested at a single concentration, which is 10^-5 M for most compounds. The reported endpoint is percent growth (GI% or GIPRCNT), where numbers from 0 - 100% represent growth inhibition, and numbers from -100% - 0 represent cell death. For example, a value of 40 represents 60% growth inhibition. A value of 0 means no net growth occurred over the course of the experiment. A value of -40 indicates 40% of cells at the beginning of the experiment died by the end of the experiment. A value of -100 means all cells are dead at the end of the experiment.
NCI-60 Human Tumor Cell Lines Screen was performed using the standard one-dose NCI protocol, which is described in more detail at https://dtp.cancer.gov/discovery_development/nci-60/default.htm.
Compounds with GIPRCNT values below 10 were considered active. Activity score was based on GIPRCNT using the following formula: […]
Score is 0 for GIPRCNT values of 100 or above, 50 for GIPRCNT values of 0, and 100 for GIPRCNT values of -100.

Q: `CCOC(=O)Cc1cc(Br)c(OCc2ccccc2)c(Br)c1` was tested. Which growth did it give?
A: 127%

Q: Which growth does the source give for `COc1ccccc1CNCCCN1C(=O)c2ccc3c4c(ccc(c24)C1=O)C(=O)N(CCCCNCCCN)C3=O` here?
A: -83.7% (active)

Q: `O=C(Nc1cccc(C2=NCCN2)c1)c1ccc(N=Nc2ccc(C(=O)Nc3cccc(C4=NCCN4)c3)cc2)cc1` was tested. Which growth did it give?
A: 64.5%

Q: For `CC(C)C/C=C/C=C/C(=O)N[C@@H](CC(N)=O)C(=O)N[C@@H]1C(=O)N[C@H](c2ccc(O)cc2)C(=O)N[C@H](CCCN)C(=O)N[C@H]([C@@H](C)O)C(=O)N[C@H](c2ccc(O)cc2)C(=O)N[C@H](c2ccc(O)cc2)C(=O)N[C@H]([C@H](C)O)C(=O)N[C@H](Cc2ccccc2)C(=O)N[C@H](CCCN)C(=O)N[C@H](c2ccc(O[C@H]3O[C@@H](CO)[C@@H](O)[C@@H](O)[C@H]3O[C@@H]3O[C@H](CO)[C@H](O)[C@H](O)[C@@H]3O)cc2)C(=O)N[C@H]([C@H](C)O)C(=O)N[C@H](c2ccc(O)cc2)C(=O)NCC(=O)N[C@H](CC(C)C)C(=O)N[C@H](C)C(=O)N[C@H](c2ccc(O)c(Cl)c2)C(=O)O[C@@H]1C(N)=O`, which growth is on record?
A: 101%

Q: How did the growth turn out when `Clc1cc(Cl)cc(-c2cnc3nonc3n2)c1` was run?
A: 72.5%

Q: How did the growth turn out when `COc1ccc(C(=O)C(CN(C)C)c2ccc(OC)cc2)cc1` (stereo not given) was run?
A: 57.4%

Q: Which growth does the source give for `O=C(CC(=O)C(F)(F)C(F)(F)C(F)(F)F)c1cc2ccccc2o1` here?
A: 114%

Q: For `COc1cc(C2CC(=O)Nc3c2cnn3C)cc(OC)c1OC` (stereo not given), which growth is on record?
A: 110%

Q: Which growth does the source give for `CCN1CCN(Cc2ccc(NC(=O)Nc3ccc(-n4ccc5c(NC(=O)c6ccccc6)nccc54)cc3)cc2C(F)(F)F)CC1` here?
A: -87.5% (active)

Q: With `CCCNCCC(C)=O` as the compound, how does the growth read?
A: 108%

Q: How did the growth turn out when `C[N+](C)(C)CC(=O)N/N=C\c1ccco1` was run?
A: 107%

Q: Which growth does the source give for `O=C(Nc1ccncc1)C(=O)c1cn(S(=O)(=O)c2cccc(Cl)c2F)c2ccccc12` here?
A: 106%

Q: How did the growth turn out when `COC(=O)c1ccc2c(c1)nc(-c1ccc(Cl)cc1)n2-c1cc(C(C)(C)C)[nH]n1` was run?
A: 112%

Q: `CSc1ccc(/C=C2\C=C(CC(=O)NCc3ccc(C(=O)c4ccccc4)cc3)c3cc(F)ccc32)cc1` was tested. Which growth did it give?
A: -75.6% (active)

Q: For `COc1ccc(NC(=O)Cn2c(=O)sc3c(-c4ccc(Cl)cc4)cc(-c4ccc(Cl)cc4)nc32)cc1`, which growth is on record?
A: 100%

Q: How did the growth turn out when `CC[C@]1(O)C[C@H]2CN(CCc3c([nH]c4ccccc34)C(C(=O)OC)(c3cc4c(cc3OC)N(C)[C@H]3[C@@](O)(C(=O)OC)[C@H](OC(C)=O)[C@]5(CC)[C@@H]6C[C@@H]6CN6CC[C@]43[C@@H]65)C2)C1` (stereo not given in full) was run?
A: -73.3% (active)

Q: For `COc1cc(CN2CCC(N3CCCC3=O)c3ccccc32)cc(OC)c1OC` (stereo not given), which growth is on record?
A: 106%

Q: How did the growth turn out when `Cc1ccccc1C1CC(=O)c2ccccc2C1C` (stereo not given) was run?
A: 104%

Q: Which growth does the source give for `Clc1ccc(C2=NN[C@H](c3cn(-c4ccccc4)nc3-c3ccccc3)C2)cc1` here?
A: 70.1%

Q: `CCOC(=O)Nc1ccc2nc(Sc3ccc(Cl)cc3)sc2c1` was tested. Which growth did it give?
A: -26.4% (active)

Q: With `NS(=O)(=O)c1ccc(CCn2c(SCC(=O)N/N=C/c3cccnc3)nc3ccccc3c2=O)cc1` as the compound, how does the growth read?
A: 97.3%

Q: With `ClC1=NC(Cl)C(Cl)=N/C1=N\c1ncn[nH]1` (stereo not given) as the compound, how does the growth read?
A: -76.4% (active)

Q: With `CC(=O)Cc1ccccn1` as the compound, how does the growth read?
A: 133%

Q: Which growth does the source give for `COc1ccc(-c2cnnn2-c2nonc2-n2cccc2)cc1` here?
A: -43.1% (active)

Q: For `O=C(Nc1cccc(-n2ccc3c(NC(=O)c4ccccc4)nccc32)c1)c1ccc(N2CCOCC2)c(C(F)(F)F)c1`, which growth is on record?
A: -23.4% (active)

Q: With `CC(C)(C)OC(=O)N1CCCN(CCNc2nccc(-c3c(-c4cccc(O)c4)nc4sccn34)n2)S1(=O)=O` as the compound, how does the growth read?
A: 46.2%

Q: How did the growth turn out when `COc1ccc(-c2cc(C(=O)Nc3ccc(C)cc3)nc3[nH]c(=O)sc23)cc1` was run?
A: 78.8%

Q: Which growth does the source give for `CN1C(=O)N(C)C2C1NN=c1s/c(=C\c3ccc(Br)cc3)c(=O)n12` (stereo not given) here?
A: 0.786% (active)

Q: `CCCCCCCCCCCCCCCCCC(=O)[O][Sn]([CH2]CCC)([CH2]CCC)[CH2]CCC` was tested. Which growth did it give?
A: -80.9% (active)

Q: Which growth does the source give for `ClC1(Cl)C2CCCCCCC21` (stereo not given) here?
A: 129%

Q: Which growth does the source give for `C=C(C)[C@@H]1CC[C@]2(C(=O)NS(=O)(=O)c3ccccc3)CC[C@]3(C)[C@H](CC[C@@H]4[C@@]5(C)CC[C@H](OC(=O)NS(=O)(=O)c6ccccc6)C(C)(C)[C@@H]5CC[C@]43C)[C@@H]12` here?
A: 31.8%

Q: For `C=CCOC(=O)C1=C(C)NC2=C(C(=O)CC(C)(C)C2)C1c1ccc(OC)cc1` (stereo not given), which growth is on record?
A: 109%

Q: With `FC(F)(F)c1cc(-c2nnc3n2N=C(Cl)CS3)cc(C(F)(F)F)c1` as the compound, how does the growth read?
A: 96.5%

Q: Which growth does the source give for `O=C1/C(=C/c2cc(F)cc(F)c2)Cc2cc(F)cc(F)c21` here?
A: 107%

Q: With `C[C@@H]1N=C(c2ccc3ccccc3c2)Nc2nc3ccccn3c2C1=O` as the compound, how does the growth read?
A: 22.8%

Q: Which growth does the source give for `COc1ccc(-c2cnc(-c3ccncc3-c3cccc(OC)c3)o2)cc1` here?
A: -44.1% (active)

Q: With `O=C(CC(=O)c1ccccc1F)Nc1ccc([N+](=O)[O-])cc1` as the compound, how does the growth read?
A: 105%

Q: Which growth does the source give for `CNC1=C([N+](=O)[O-])C(c2ccccc2O)C(C#N)=C(c2cccs2)O1` (stereo not given) here?
A: 101%

Q: Which growth does the source give for `Oc1ccccc1-c1nnc(COc2ccc(Cl)cc2Cl)o1` here?
A: 67%

Q: `Oc1ccc(-c2nnc3c4[nH]ccc4ncn23)cc1` was tested. Which growth did it give?
A: 105%
